Only some compounds are listed: those with a hit (about 1.2% of all), similar ones and a draw of the others.
NFkB transloc pot: enhancers of NFkB p65 translocation in HUVEC – imaging, IL-1B stimulus, high-content imaging, primary screen. AID 819, 2007. hit rate 0.3% among 94,000. activation, % at 2 µM. HUVEC IL-1B NFkB p65 nuclear translocation imaging;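 active = activation above 40%, about the mean plus 3 SD, also judged a hit on visual image review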;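 also: percent activation is computed from the nuclear over cytoplasmic p65 intensity ratio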
sEH activator: soluble epoxide hydrolase activators, primary screen, biochemical, human sEH; Bifunctional epoxide hydrolase 2 (Homo sapiens), P34913; purified human sEH enzymatic activity, activator screen; activation, % at 2 µM; hit rate 0.04% among 91,000; in the data active = activation above about 37%
Target sequence (P34913 whole entry, looked up): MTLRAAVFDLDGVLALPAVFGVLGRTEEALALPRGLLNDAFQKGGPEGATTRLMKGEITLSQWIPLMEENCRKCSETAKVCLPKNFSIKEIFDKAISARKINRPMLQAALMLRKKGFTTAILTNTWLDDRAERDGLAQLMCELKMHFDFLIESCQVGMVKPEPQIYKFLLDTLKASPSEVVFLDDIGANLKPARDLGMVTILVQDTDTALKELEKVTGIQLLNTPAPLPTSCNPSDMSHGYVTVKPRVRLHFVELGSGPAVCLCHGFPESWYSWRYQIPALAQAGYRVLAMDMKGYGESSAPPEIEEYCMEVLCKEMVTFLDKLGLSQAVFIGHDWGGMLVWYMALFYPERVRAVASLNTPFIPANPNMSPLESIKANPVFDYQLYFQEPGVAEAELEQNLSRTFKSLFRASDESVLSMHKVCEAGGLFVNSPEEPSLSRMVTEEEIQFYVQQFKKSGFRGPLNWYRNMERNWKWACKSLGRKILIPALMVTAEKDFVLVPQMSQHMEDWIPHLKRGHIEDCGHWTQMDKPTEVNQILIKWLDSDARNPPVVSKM
sEH inhibitor: soluble epoxide hydrolase inhibitors, primary screen, biochemical, human sEH | recombinant human sEH enzymatic activity assay | inhibition, % at 2 µM | hit rate 0.34% among 91,000 | AID 707, 2007; in the data active = inhibition above about 80%
HUVEC tox IL1B: cytotoxicity in IL-1B stimulated HUVEC, primary screen, cytotoxicity control for IL-1B NFkB translocation project, imaging, Hoechst nuclear count, IL-1B stimulus; HUVEC cell count loss; cell count reduction, % at 2 µM; hit rate 0.41% among 94,000;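 active = cell count reduction more than 3 SD above the screen-wide mean, cut at about 70% in these data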;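 also: normalized per plate to untreated control cells as the no-loss baseline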
NFkB transloc inh: inhibitors of IL-1B driven NFkB p65 nuclear import, primary screen, imaging, HUVEC, IL-1B stimulus, high-content imaging; HUVEC IL-1B NFkB p65 nuclear translocation imaging; inhibition, % at 2 µM; hit rate 0.43% among 94,000; AID 796, 2007;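 active = inhibition above about 30% together with a positive call from visual inspection of the well image, limit read from the data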;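 also: nuclear over cytoplasmic p65 intensity ratio measured by imaging; 0% = IL-1B stimulated DMSO wells and 100% = unstimulated DMSO wells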
The depositor's hits bear a star.

How did O=C(Nc1ccccc1)c1ccn[nH]1 do in these assays?
NFkB transloc pot: -31.4; sEH activator: 0.5; sEH inhibitor: -0.8; HUVEC tox IL1B: 19.4; NFkB transloc inh: 31.4*

How did O=C(O)c1c(-c2ccccc2)c2oc3ccccc3c2[nH]c1=O do in these assays?
NFkB transloc pot: 1.4; HUVEC tox IL1B: 4.0; NFkB transloc inh: -1.4

What do the screens show for `CCC(C)(C)NC(=O)C(c1ccncc1)N(Cc1ccc(C)cc1)C(=O)c1csnn1` (stereo not drawn)?
NFkB transloc pot: 12.2; sEH activator: 0.0; sEH inhibitor: -1.0; HUVEC tox IL1B: 90.1*; NFkB transloc inh: -12.2

Results for CC(=O)NC1CC2CCCC(C1)N2S(=O)(=O)c1ccccc1 (stereo not drawn) ?
NFkB transloc pot: -6.2; sEH activator: -11.3; sEH inhibitor: 13.0; HUVEC tox IL1B: 8.0; NFkB transloc inh: 6.2

What do the screens show for `CC(=O)c1c(C)[nH]c(C(=O)NCc2ccccc2Cl)c1C`?
NFkB transloc pot: -1.4; sEH activator: -84.7; sEH inhibitor: 84.8*; HUVEC tox IL1B: 3.3; NFkB transloc inh: 1.4

How did O=C(Nc1ccc2nc(-c3ccccc3)oc2c1)c1ccco1 do in these assays?
NFkB transloc pot: 40.3*; HUVEC tox IL1B: -39.3; NFkB transloc inh: -40.3

Results for CCCCCC(C)n1[nH]c(=O)cc1N (stereo not drawn) ?
NFkB transloc pot: 23.4; sEH activator: 10.8; sEH inhibitor: -10.9; HUVEC tox IL1B: -3.2; NFkB transloc inh: -23.4

How did O=C(Cn1cc(C(=O)C2CC2)c2ccccc21)NCc1ccccc1 do in these assays?
NFkB transloc pot: 19.2; sEH activator: -11.8; sEH inhibitor: 16.1; HUVEC tox IL1B: -31.4; NFkB transloc inh: -19.2

Results for O=C(COC(=O)c1ccccc1F)c1ccc(-n2nncc2-c2ccco2)cc1 ?
NFkB transloc pot: 41.6*; sEH activator: 2.1; sEH inhibitor: -3.6; HUVEC tox IL1B: -18.5; NFkB transloc inh: -41.6

Results for O=S(=O)(/C=C/c1ccccc1)N1CCN(c2cccc(Cl)c2)CC1 ?
NFkB transloc pot: 10.8; sEH activator: 37.6*; sEH inhibitor: -37.5; HUVEC tox IL1B: 7.2; NFkB transloc inh: -10.8

What do the screens show for `O=C(Nc1ccc(N2CCOCC2)cc1)Nc1ccc(Cl)c(Cl)c1`?
NFkB transloc pot: 4.3; sEH activator: -81.7; sEH inhibitor: 82.1*; HUVEC tox IL1B: 10.9; NFkB transloc inh: -4.3

How did CN(C)S(=O)(=O)N1CCN(c2cccc(Cl)c2)CC1 do in these assays?
NFkB transloc pot: 22.7; sEH activator: 11.9; sEH inhibitor: -14.7; HUVEC tox IL1B: 2.1; NFkB transloc inh: -22.7

Results for CC(=O)c1ccc(NC(=O)CSc2nc3nc(C)cc(C)n3n2)cc1 ?
NFkB transloc pot: -6.0; sEH activator: 12.0; sEH inhibitor: -12.3; HUVEC tox IL1B: -38.1; NFkB transloc inh: 6.0

Results for O=C(NCCCN1CCCC1)C1CCN(C(=O)c2cc3sccc3n2Cc2ccc(F)cc2)CC1 ?
NFkB transloc pot: 9.6; sEH activator: -14.1; sEH inhibitor: 14.5; HUVEC tox IL1B: 9.4; NFkB transloc inh: -9.6

Results for O=C(CCSc1ccc(Cl)cc1)NC12CC3CC(CC(C3)C1)C2 ?
NFkB transloc pot: -5.2; sEH activator: -80.4; sEH inhibitor: 80.7*; HUVEC tox IL1B: 9.5; NFkB transloc inh: 5.2

Results for CCOC(=O)CCc1c(C)c2c(C)nn(-c3ccccc3)c2[nH]c1=O ?
NFkB transloc pot: -32.3; sEH activator: 3.9; sEH inhibitor: -4.2; HUVEC tox IL1B: -38.1; NFkB transloc inh: 32.3*

Results for Cc1cc(C)c(OCCCCCNCCO)c(C)c1 ?
NFkB transloc pot: 41.7*; sEH activator: -7.5; sEH inhibitor: 3.4; HUVEC tox IL1B: -17.0; NFkB transloc inh: -41.7

Results for CCCCCCCOC(=O)C1=C(C)Nc2ncnn2C1c1cccs1 (stereo not drawn) ?
NFkB transloc pot: 40.9*; sEH activator: -1.1; sEH inhibitor: -1.2; HUVEC tox IL1B: 0.8; NFkB transloc inh: -40.9

What do the screens show for `CC1(C)CC(=O)C/C(=N/NC(=O)CCCOc2ccc(Cl)cc2Cl)C1`?
NFkB transloc pot: -2.7; sEH activator: -26.7; sEH inhibitor: 27.2; HUVEC tox IL1B: -21.8; NFkB transloc inh: 2.7

Results for COc1ccc(C(=O)COC(=O)c2ccco2)cc1 ?
NFkB transloc pot: 36.2; HUVEC tox IL1B: -23.8; NFkB transloc inh: -36.2

Results for CCOc1ccc(OCCSc2nc3ccccc3c(=O)[nH]2)cc1 ?
NFkB transloc pot: 13.3; sEH activator: 3.6; sEH inhibitor: -5.5; HUVEC tox IL1B: -21.6; NFkB transloc inh: -13.4

What do the screens show for `COc1ccc(C(C)n2c(C)c3c(C)nnc(C)c3c2C)cc1` (stereo not drawn)?
NFkB transloc pot: -41.3; sEH activator: 0.1; sEH inhibitor: -1.2; HUVEC tox IL1B: -19.9; NFkB transloc inh: 41.3*

What do the screens show for `CC(C)(O)c1cn(-c2nonc2N)nn1`?
sEH activator: -2.8; sEH inhibitor: 2.8

Results for CCc1ccc2[nH]c(=O)c(CN(Cc3ccco3)S(=O)(=O)c3ccc4c(c3)OCCO4)cc2c1 ?
NFkB transloc pot: 5.8; sEH activator: 39.1*; sEH inhibitor: -42.4; HUVEC tox IL1B: -9.4; NFkB transloc inh: -5.8

How did CN(c1ccc(C(=O)NCCSC(C)(C)C)cc1)S(C)(=O)=O do in these assays?
NFkB transloc pot: -4.8; sEH activator: -23.7; sEH inhibitor: 22.5; HUVEC tox IL1B: 87.2*; NFkB transloc inh: 4.8

Results for Nc1ncnc2nc(Sc3ccc(Cl)cc3)[nH]c12 ?
NFkB transloc pot: -34.1; sEH activator: -0.8; sEH inhibitor: 5.8; HUVEC tox IL1B: 6.1; NFkB transloc inh: 34.1*

Results for O=C(NCCC1=CCCCC1)C1CCCN(c2nc3ccccc3o2)C1 (stereo not drawn) ?
NFkB transloc pot: -0.3; sEH activator: -96.5; sEH inhibitor: 96.4*; HUVEC tox IL1B: 4.9; NFkB transloc inh: 0.3

How did COC(=O)C1C(=O)NC(SC)=C(C#N)C1c1ccccc1F (stereo not drawn) do in these assays?
NFkB transloc pot: 0.5; sEH activator: 4.2; sEH inhibitor: -4.2; HUVEC tox IL1B: -29.4; NFkB transloc inh: -0.5

Results for C#CCOc1ccc(Br)cc1/C=N/O ?
NFkB transloc pot: -46.5; sEH activator: -1.4; sEH inhibitor: 2.1; HUVEC tox IL1B: -4.0; NFkB transloc inh: 46.5*

Results for O=C(Nc1ccc2c(c1)nc1n2CCN(Cc2ccccc2)C1)NC1CCCCC1 ?
NFkB transloc pot: 10.5; sEH activator: -90.9; sEH inhibitor: 90.9*; HUVEC tox IL1B: 0.7; NFkB transloc inh: -10.5

What do the screens show for `Cc1cc(Cl)ccc1NC(=O)NC1CCN(S(=O)(=O)c2ccc(F)cc2)CC1`?
NFkB transloc pot: 4.7; sEH activator: -41.2; sEH inhibitor: 40.8; HUVEC tox IL1B: 8.9; NFkB transloc inh: -4.7

How did Cn1c(/C=N/n2cnnc2)nc2ccccc21 do in these assays?
NFkB transloc pot: -98.8; sEH activator: 5.3; sEH inhibitor: -7.4; HUVEC tox IL1B: 85.1*; NFkB transloc inh: 98.8*
